# Experimental data taken from the supplement of paper PMC9694430.
# How the values were obtained:
# Assay in all cases: thermal shift delta Tm vs DMSO control; higher = stronger stabilization (binding)
# Settings in all cases: 12.5 µM; protein concentration 2 µM
# LOC_OS01G01410-cb001 = test system: LOC_OS01G01410-cb001
# Outline: (§1)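 The melting temperature shift given here is a triplicate mean, measured against protein that received only DMSO. Melting temperatures came from Boltzmann fits of differential scanning fluorimetry data on E. coli-expressed, purified rice kinase domain constructs. Each 19.5 μl well contained 2 μM kinase, 100 mM potassium phosphate pH 7.5, 150 mM NaCl, 10% glycerol, 5 × SYPRO Orange and compound in DMSO. Plates were scanned from 25°C to 95°C at 0.05°C/s.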
# LOC_OS01G02750-cb003 = test system: LOC_OS01G02750-cb003
# Outline: as §1
# LOC_OS01G10900-cb004 = test system: LOC_OS01G10900-cb004
# Outline: as §1
# LOC_OS01G13800-cb001 = test system: LOC_OS01G13800-cb001
# Outline: as §1
# LOC_OS01G14860-cb001 = test system: LOC_OS01G14860-cb001
# Outline: as §1
# LOC_OS01G21960-cb002 = test system: LOC_OS01G21960-cb002
# Outline: as §1
# LOC_OS01G39600-cb002 = test system: LOC_OS01G39600-cb002
# Outline: as §1
# LOC_OS01G48390-cb002 = test system: LOC_OS01G48390-cb002
# Outline: as §1
# LOC_OS01G51400-cb002 = test system: LOC_OS01G51400-cb002
# Outline: as §1
# LOC_OS01G52050-cb004 = test system: T1, LOC_OS01G52050-cb004
# T1 sequence (whole entry): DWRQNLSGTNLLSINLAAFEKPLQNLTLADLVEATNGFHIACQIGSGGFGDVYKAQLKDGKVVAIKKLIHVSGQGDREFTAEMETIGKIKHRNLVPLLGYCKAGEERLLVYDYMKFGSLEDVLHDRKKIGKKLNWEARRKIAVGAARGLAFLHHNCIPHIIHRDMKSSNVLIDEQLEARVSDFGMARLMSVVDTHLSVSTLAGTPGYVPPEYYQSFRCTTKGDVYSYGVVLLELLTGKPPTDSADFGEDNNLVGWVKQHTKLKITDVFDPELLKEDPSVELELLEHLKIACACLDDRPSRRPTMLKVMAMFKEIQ
# Outline: as §1
# LOC_OS01G57100-cb003 = test system: LOC_OS01G57100-cb003
# Outline: as §1
# LOC_OS01G60330-cb001 = test system: LOC_OS01G60330-cb001
# Outline: as §1
# LOC_OS01G60700-cb002 = test system: LOC_OS01G60700-cb002
# Outline: as §1
# LOC_OS01G63280-cb003 = test system: LOC_OS01G63280-cb003
# Outline: as §1
# LOC_OS01G67340-cb003 = test system: LOC_OS01G67340-cb003
# Outline: as §1
# LOC_OS01G70970-cb002 = test system: LOC_OS01G70970-cb002
# Outline: as §1
# LOC_OS02G07810-cb001 = test system: LOC_OS02G07810-cb001
# Outline: as §1
# LOC_OS02G08530-cb003 = test system: LOC_OS02G08530-cb003
# Outline: as §1
# LOC_OS02G14120-cb001 = test system: LOC_OS02G14120-cb001
# Outline: as §1
# LOC_OS02G17970-cb001 = test system: LOC_OS02G17970-cb001
# Outline: as §1
SMILES,thermal shift delta Tm (LOC_OS01G01410-cb001) [°C],thermal shift delta Tm (LOC_OS01G02750-cb003) [°C],thermal shift delta Tm (LOC_OS01G10900-cb004) [°C],thermal shift delta Tm (LOC_OS01G13800-cb001) [°C],thermal shift delta Tm (LOC_OS01G14860-cb001) [°C],thermal shift delta Tm (LOC_OS01G21960-cb002) [°C],thermal shift delta Tm (LOC_OS01G39600-cb002) [°C],thermal shift delta Tm (LOC_OS01G48390-cb002) [°C],thermal shift delta Tm (LOC_OS01G51400-cb002) [°C],thermal shift delta Tm (LOC_OS01G52050-cb004) [°C],thermal shift delta Tm (LOC_OS01G57100-cb003) [°C],thermal shift delta Tm (LOC_OS01G60330-cb001) [°C],thermal shift delta Tm (LOC_OS01G60700-cb002) [°C],thermal shift delta Tm (LOC_OS01G63280-cb003) [°C],thermal shift delta Tm (LOC_OS01G67340-cb003) [°C],thermal shift delta Tm (LOC_OS01G70970-cb002) [°C],thermal shift delta Tm (LOC_OS02G07810-cb001) [°C],thermal shift delta Tm (LOC_OS02G08530-cb003) [°C],thermal shift delta Tm (LOC_OS02G14120-cb001) [°C],thermal shift delta Tm (LOC_OS02G17970-cb001) [°C]
CN(C)S(=O)(=O)c1ccc2c(c1)/C(=C/c1cc3c([nH]1)CCCC3)C(=O)N2,0,6.57,2.65,1.7,1.95,3.86,3.22,2.42,3.07,13,6.51,10.9,1.5,7.86,11.3,5.65,1.5,5.64,13,1.69
COc1cc2ncnc(Oc3ccc(CC(=O)Nc4cnn(C(C)C)c4)cc3)c2cc1OC,0.27,0,0.09,-0.43,0.03,0.08,-1.25,0.97,0.22,-0.1,0.71,0.05,1.1,0.13,-0.21,0.47,0.52,0.53,0.06,0.84
CC(C)CC(NC(=O)C(Cc1ccccc1)NC(=O)C(CCC(N)=O)NC(=O)C(Cc1ccc(O)cc1)NC(=O)C(C)NC(=O)CNC(=O)C(CCCCN)NC(=O)C(Cc1c[nH]c2ccccc12)NC(=O)C(NC(=O)C(Cc1c[nH]c2ccccc12)NC(=O)C(CCCCN)NC(=O)CNC(=O)C(CC(N)=O)NC(=O)C(CCC(=O)O)NC(=O)C(Cc1c[nH]c2ccccc12)NC(=O)C(NC(=O)C(Cc1c[nH]c2ccccc12)NC(=O)C(CO)NC(=O)CNC(=O)C1CCCN1C(=O)C(Cc1c[nH]c2ccccc12)NC(=O)C(CCC(N)=O)NC(=O)C(Cc1ccccc1)NC(=O)CNC(=O)C(N)Cc1c[nH]cn1)C(C)O)C(C)O)C(=O)NC(CCCCN)C(=O)NCC(=O)NCC(=O)NCC(=O)NCC(=O)NC(CO)C(=O)NC(CCCNC(=N)N)C(=O)NC(CCCNC(=N)N)C(=O)NC(CCCNC(=N)N)C(=O)NC(CCCNC(=N)N)C(=O)NC(CCCNC(=N)N)C(=O)NC(CCCNC(=N)N)C(=O)NC(CCCNC(=N)N)C(=O)NC(CCCNC(=N)N)C(=O)NC(CCCNC(=N)N)C(=O)O (stereo not given),0.36,-0.66,1.09,1.22,0.08,1.26,2,1.2,-0.25,1.43,0.58,0.74,0.22,0.38,1.17,0.55,0.74,0.87,1.8,-0.53
CC(=O)Nc1nc(C)c(-c2ccc(Cl)c(S(=O)(=O)NCCO)c2)s1,0.98,1.63,1.52,0.63,0.16,1.07,-0.18,0.24,0.16,0.93,1.34,1.21,0.76,0.53,0.18,0.09,1.61,0.77,1.19,0.97
"O=c1cc(-c2ccccc2)oc2c(O)c(O)ccc12 [7,8-Dihydroxyflavone]",2.01,2.3,0.12,2.97,3.88,3.56,0.49,1.55,0.69,1.44,5.23,-0.01,3.2,1.34,0.96,-0.06,2.73,1.59,0.71,3.29
COc1ccc2c(c1)[C@]1(C[C@H]1c1ccc3c(/C=C/c4ccc(CN5C[C@@H](C)O[C@@H](C)C5)cc4)n[nH]c3c1)C(=O)N2,1.94,8.4,1.53,-0.69,1.2,0.67,2.15,1.77,1.27,4.31,2.82,-0.26,0.64,1.2,2.12,2.01,-0.49,1.45,7.54,0.31
CO[C@@H](C)Cn1c(=O)n(C)c2cnc3ccc(-c4cncc(C(C)(C)O)c4)cc3c21,0.7,1.17,0.3,0.76,0.77,0.72,0.26,0.5,0.38,1.9,1.94,0.57,1.37,0.84,0.62,0.44,0.65,1.76,2.83,0.61
CNc1nc(-c2ccc3c(N)n[nH]c3c2)cc(N2C[C@@H](C(=O)NC3CCCCC3)CC[C@H]2C)n1,-0.44,0.32,0.09,0.25,0.55,1.02,-5.84,0.39,0.44,0.02,2.04,0.28,2.12,0.81,-0.04,0.71,1.63,1.27,0.75,1.01
C[C@H](Nc1ncnc2[nH]cnc12)c1cc2ccc(F)cc2nc1-c1ccccn1,0.51,2.1,0.26,0.16,0.16,0.92,-0.54,0.94,0.64,0.37,2.29,1.36,2.33,0.52,0.95,0.17,0.74,0.28,0.28,0.95
c1cn2cc(-c3ccc4cn[nH]c4c3)nc(Nc3ccc(N4CCOCC4)cc3)c2n1 [Entospletinib (GS-9973)],2.35,3.16,0.19,-0.33,1.77,1.76,4.22,0.98,-0.11,3.88,2.14,7.21,1.39,2,2.82,1.17,-0.11,3.77,8.09,0.54
Cc1cccc(Nc2nc(NC3CCCCC3N)ncc2C(N)=O)c1 (stereo not given),0.04,1.48,0.43,-0.24,1.5,1.75,0.32,0.09,0.29,6.64,2.09,1.38,1.44,0.64,2.38,2.39,-0.08,4.25,4.75,0.86
Cc1ccc(NC(=O)c2cccc(C(C)(C)C#N)c2)cc1Nc1ccc2ncn(C)c(=O)c2c1,0.91,0.97,0.69,0.2,0.47,0.52,0.04,1.13,0.61,0.4,2.69,0.66,1.2,3.69,0.79,0.4,1.74,0.95,1.71,1.2
